The source of these data is PubChem BioAssay (NCATS).

The target in assay [1] is Thyrotropin receptor (Homo sapiens) (UniProt P16473). In words: qHTS Assay for Antagonists of the Thyroid Stimulating Hormone Receptor (AID 488980). Also: series mostly up to about 58 µM; 0% is about no effect. Put shortly: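 Inhibition of cAMP raised by EC80 TSH (4 nM final) was read by HTRF, with lysate cAMP competing against cAMP-d2 for cryptate antibody after 30 min at room temperature. The cells were transfected HEK293 held in phosphodiesterase inhibitor RO 20-1724 at 70 uM.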
Chain of Thyrotropin receptor (Homo sapiens) (P16473 whole entry, looked up): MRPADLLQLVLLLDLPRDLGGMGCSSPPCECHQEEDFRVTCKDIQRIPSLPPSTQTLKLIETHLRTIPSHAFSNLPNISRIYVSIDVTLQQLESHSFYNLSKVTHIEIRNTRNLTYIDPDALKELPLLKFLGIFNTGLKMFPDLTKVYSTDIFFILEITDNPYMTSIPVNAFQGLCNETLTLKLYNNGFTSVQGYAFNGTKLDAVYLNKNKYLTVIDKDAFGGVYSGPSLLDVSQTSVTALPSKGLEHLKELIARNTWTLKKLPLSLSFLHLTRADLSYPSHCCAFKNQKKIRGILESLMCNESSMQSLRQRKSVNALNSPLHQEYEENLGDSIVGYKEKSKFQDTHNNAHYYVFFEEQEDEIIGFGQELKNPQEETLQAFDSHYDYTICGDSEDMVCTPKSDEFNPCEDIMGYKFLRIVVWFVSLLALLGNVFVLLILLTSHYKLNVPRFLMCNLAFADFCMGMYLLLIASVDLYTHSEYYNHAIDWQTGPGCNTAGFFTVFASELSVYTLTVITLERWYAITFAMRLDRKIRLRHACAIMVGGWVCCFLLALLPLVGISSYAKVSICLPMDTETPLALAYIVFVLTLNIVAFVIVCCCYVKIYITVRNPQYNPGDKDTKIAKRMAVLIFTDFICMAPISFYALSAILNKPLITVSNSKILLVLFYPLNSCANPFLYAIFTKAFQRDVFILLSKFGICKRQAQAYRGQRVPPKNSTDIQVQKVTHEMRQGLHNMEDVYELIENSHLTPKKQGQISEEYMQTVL
Background: Quantitative high-throughput screening tests each substance at several concentrations.

Assay [2] concerns the target D(1A) dopamine receptor (Homo sapiens) (UniProt P21728). The experiment in a line: HTS Assay for Allosteric Agonists of the Human D1 Dopamine Receptor: Primary Screen for Potentiators (AID 488982). Also: potency is read from the fitted curve at half-maximal effect. Summed up: (§1)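 Tetracycline-induced HEK293 T-REx cells force-coupled to calcium signalling were incubated overnight at 30 C and dye-loaded at room temperature. Calcium flux over 180 s after compound addition flagged agonists; a further 180 s read after EC20 dopamine flagged potentiators.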

Assay [3] has the same target. The experiment in a line: HTS Assay for Allosteric Agonists of the Human D1 Dopamine Receptor: Primary Screen for Antagonists (AID 488983).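 Also: calcium flux response to an EC80 dopamine challenge measured with no-wash dye; nearly all actives have a fitted effect of over 65% in size.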 Also: potency is read from the fitted curve at half-maximal effect. Put shortly:
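Calcium flux readout, no-wash dye, inducible HEK293 T-REx D1 line (force-coupled). Compound added after 10 s baseline, 180 s kinetic read; then dopamine at EC80, further 180 s read.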

The target of assay [4] is Thyrotropin-releasing hormone receptor (Homo sapiens) (UniProt P34981). In words: qHTS for Small Molecule Agonists and Allosteric Enhancers of Human TRH Receptor: Validation Screen for Agonists (AID 493127;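 active = calcium activation more than 3 SD above the typical response in the agonist read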;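 also: intracellular calcium rise by fluo-8 fluorescence before TRH EC20 addition; 0% is about no effect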). The following applies: TRH receptor agonist cell assay; at 2 µM; stronger effect = higher value. Put shortly:
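Read-out: intracellular calcium release measured kinetically by FDSS (fluo-8, ex 480/em 530 nm), 1 reading/s after a 10-cycle baseline. TRHR cells, 2000/well, cultured 18 h at 33.5C, dye-loaded at room temp. Compound-evoked positive calcium signal flags agonists.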

Assay [5] addresses D(1A) dopamine receptor (Homo sapiens) (UniProt P21728). The experiment in a line: HTS Assay for Allosteric Agonists of the Human D1 Dopamine Receptor: Primary Screen for Agonists (AID 488981). Also: 0% is about no effect. Put shortly: as §1
Assay [6] is described as follows: Validation screen for small molecules that induce genotoxicity in human embryonic kidney (HEK293T) cells expressing luciferase-tagged ELG1 (AID 493106). Also: potency is read from the fitted curve at half-maximal effect. Put shortly:
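qHTS format; 2,000 HEK293T ELG1-luc cells/well; 23 nL compound via pin tool; 16 hr, 37 °C/5% CO2; ONE-Glo, 30 min RT; luminescence read.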

A short description of assay [7]: Nrf2 qHTS screen for inhibitors: Validation (AID 493153; active = well fitted inhibition curve with a large enough effect in the main read-out, with a control signal flat, not every such curve was filed as active; also: potency is read from the fitted curve at half-maximal effect). The following applies: Potency: luciferase luminescence; viability change: measured here: cytotoxicity max response. Summed up: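 Concentration-response test in A549 ARE_Fluc reporter cells (5% FBS OPTI-MEM), compound exposure 18-24 h at 37°C, 5% CO2. Cell viability measured first by CellTiter-Fluor fluorescence; ARE-driven luciferase luminescence then measured as Nrf2 activity.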

The target of assay [8] is ATPase family AAA domain-containing protein 5 (Homo sapiens) (UniProt Q96QE3). The experiment in a line: Validation screen for small molecules that inhibit ELG1-dependent DNA repair in human embryonic kidney (HEK293T) cells expressing luciferase-tagged ELG1 (AID 493107).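 Also: cells co-treated with the DNA-damaging agent 5-fluorouridine alongside compound; series mostly up to about 46 µM; % is scaled to controls: 0 for no effect and ±100 for the full control effect; inhibitors lower the ELG1-luciferase luminescence signal; nearly all actives have a fitted effect of over 70% in size.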 Summed up:
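ELG1-luciferase HEK293T reporter; 5-fluorouridine + compound/DMSO, 16 hr, 37 °C, 5% CO2; ONE-Glo 30 min RT; luminescence read, qHTS format.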

SMILES strings stand for the structures. “And” between values parts separate entries of the source, which are not always exact repeats. Identical values can stand only once. Records with an inconclusive call do not appear. The source made the active and inactive calls. Unless noted, calls follow the shape of the dose curve; as a rule, active = well fitted curve in the direction sought with a large enough effect; inconclusive = small, poorly fitted or top-dose-only effect, or another doubt; inactive = no such curve, though single readings can be large; an effect the other way counts as inactive or inconclusive.

Chain of Thyrotropin-releasing hormone receptor (Homo sapiens) (P34981 whole entry, looked up): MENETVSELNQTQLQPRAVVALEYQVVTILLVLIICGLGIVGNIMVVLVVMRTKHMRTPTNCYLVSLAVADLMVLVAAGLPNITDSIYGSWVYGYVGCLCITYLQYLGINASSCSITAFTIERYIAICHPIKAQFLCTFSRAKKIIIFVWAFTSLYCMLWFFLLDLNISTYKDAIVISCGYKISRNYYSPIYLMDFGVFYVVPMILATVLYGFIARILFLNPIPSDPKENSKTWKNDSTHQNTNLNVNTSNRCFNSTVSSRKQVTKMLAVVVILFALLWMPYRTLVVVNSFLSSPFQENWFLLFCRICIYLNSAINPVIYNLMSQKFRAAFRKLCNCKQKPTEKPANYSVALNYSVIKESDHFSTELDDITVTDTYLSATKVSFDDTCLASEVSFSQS
Chain of ATPase family AAA domain-containing protein 5 (Homo sapiens) (Q96QE3 whole entry, looked up, the tested form may be a part): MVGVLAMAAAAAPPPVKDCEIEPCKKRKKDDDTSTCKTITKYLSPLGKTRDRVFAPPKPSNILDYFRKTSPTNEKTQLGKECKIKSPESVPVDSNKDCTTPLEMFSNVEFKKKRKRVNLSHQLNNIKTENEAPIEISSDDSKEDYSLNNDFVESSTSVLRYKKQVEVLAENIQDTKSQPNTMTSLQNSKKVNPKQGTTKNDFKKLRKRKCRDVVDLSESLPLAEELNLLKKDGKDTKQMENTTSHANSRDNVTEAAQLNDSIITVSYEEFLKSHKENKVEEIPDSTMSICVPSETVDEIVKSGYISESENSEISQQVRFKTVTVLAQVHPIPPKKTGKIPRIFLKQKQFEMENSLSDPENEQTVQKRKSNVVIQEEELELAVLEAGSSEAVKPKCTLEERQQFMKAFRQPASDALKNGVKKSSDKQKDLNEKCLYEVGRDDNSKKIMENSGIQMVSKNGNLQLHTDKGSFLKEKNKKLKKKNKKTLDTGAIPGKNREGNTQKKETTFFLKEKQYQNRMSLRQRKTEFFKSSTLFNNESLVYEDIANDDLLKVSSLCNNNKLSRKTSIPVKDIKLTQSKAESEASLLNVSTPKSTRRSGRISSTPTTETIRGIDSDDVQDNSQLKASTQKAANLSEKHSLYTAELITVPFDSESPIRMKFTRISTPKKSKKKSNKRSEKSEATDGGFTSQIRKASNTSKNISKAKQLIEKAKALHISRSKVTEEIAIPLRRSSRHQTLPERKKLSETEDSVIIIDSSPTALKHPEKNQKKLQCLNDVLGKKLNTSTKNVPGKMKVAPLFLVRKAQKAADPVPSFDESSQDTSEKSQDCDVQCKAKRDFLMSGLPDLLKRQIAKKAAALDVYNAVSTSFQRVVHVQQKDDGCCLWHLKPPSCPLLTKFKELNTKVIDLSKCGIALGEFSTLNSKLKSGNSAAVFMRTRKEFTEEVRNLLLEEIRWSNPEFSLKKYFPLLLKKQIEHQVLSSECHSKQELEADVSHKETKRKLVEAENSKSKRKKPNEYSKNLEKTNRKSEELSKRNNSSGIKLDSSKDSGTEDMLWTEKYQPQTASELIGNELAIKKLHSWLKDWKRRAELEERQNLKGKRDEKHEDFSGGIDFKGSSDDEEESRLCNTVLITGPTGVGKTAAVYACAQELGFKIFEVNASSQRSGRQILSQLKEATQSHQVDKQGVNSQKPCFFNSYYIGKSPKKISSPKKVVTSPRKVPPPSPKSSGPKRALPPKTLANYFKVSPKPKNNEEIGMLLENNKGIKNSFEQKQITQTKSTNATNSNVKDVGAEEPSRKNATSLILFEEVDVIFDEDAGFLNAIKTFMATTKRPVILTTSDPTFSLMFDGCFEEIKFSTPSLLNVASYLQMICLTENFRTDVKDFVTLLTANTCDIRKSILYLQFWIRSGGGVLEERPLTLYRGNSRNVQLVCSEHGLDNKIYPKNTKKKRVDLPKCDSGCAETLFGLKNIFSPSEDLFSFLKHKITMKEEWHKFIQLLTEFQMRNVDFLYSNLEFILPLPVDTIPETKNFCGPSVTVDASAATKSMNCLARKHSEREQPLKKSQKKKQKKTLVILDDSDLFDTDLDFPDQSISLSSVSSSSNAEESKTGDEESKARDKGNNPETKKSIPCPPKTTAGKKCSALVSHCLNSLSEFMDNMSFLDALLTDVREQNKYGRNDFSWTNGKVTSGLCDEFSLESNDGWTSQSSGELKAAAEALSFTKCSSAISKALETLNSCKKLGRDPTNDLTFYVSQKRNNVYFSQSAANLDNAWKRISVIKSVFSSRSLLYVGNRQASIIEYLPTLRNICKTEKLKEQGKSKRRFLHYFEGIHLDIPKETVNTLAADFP
Chain of D(1A) dopamine receptor (Homo sapiens) (P21728 whole entry, looked up): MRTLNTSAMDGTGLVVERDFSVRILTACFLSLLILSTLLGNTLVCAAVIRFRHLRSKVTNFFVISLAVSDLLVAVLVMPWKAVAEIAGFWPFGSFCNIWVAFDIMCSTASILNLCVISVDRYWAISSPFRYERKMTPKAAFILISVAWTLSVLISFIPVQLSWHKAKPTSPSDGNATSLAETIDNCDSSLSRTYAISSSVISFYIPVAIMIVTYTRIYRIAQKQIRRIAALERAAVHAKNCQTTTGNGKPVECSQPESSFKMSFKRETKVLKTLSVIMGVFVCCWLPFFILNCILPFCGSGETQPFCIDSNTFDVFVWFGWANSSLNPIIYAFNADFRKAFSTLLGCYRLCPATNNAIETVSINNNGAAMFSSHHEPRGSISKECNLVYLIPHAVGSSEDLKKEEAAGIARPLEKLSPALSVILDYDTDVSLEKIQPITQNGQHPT

On to `Brc1c(Br)c(Br)c2n[nH]nc2c1Br`, for which the compound was classed as inactive in assay [1]. Besides, the Potency entry in assay [2] and in assay [3] was “inactive” throughout. Moreover, the activation in assay [4] was 0.938% (inactive).

Turning to `CCOC(=O)N1CCN(/[N+]([O-])=N/Oc2ccc([N+](=O)[O-])cc2[N+](=O)[O-])CC1`, the Potency entry in assay [5] and in assay [2] was “inactive” each time.

Turning to `C[C@@H](NC(=O)/C(C#N)=C/c1ccc(O)c(O)c1)c1ccccc1`, the compound was called inactive in assay [1]. The Potency entry in assay [3] and in assay [6] was “inactive” in each case. The activation in assay [4] was 0.938% (inactive).

Take `COc1ccccc1N1CCN(CCCCNS(=O)(=O)c2cccc3c(N(C)C)cccc23)CC1`: the compound was called inactive in assay [1]. The Potency entry in assay [2] and in assay [6] was “inactive” in each case. Besides, the Potency in assay [3] is 2 µM (active). Also, the activation in assay [4] is -3.25% (inactive).

As to `O=C(/C=C/c1ccc(O)c(O)c1)OCCc1ccccc1`, in assay [1], the compound was called inactive. For the same compound, the Potency entry in assay [2], in assay [3] and in assay [7] was “inactive” each time. Moreover, the Potency in assay [6] is 20.6 µM (active). Also, the activation in assay [4] was 0.812% (inactive). For the same compound, the viability change in assay [7] was -1.73%.

Consider `O=C(O)c1cc(=O)c2ccccc2[nH]1`, for which, in assay [1], the call was inactive. Further, the Potency result in assay [2], in assay [3], in assay [6] and in assay [7] was “inactive” in each case. In addition, the activation in assay [4] was 0.125% (inactive). Moreover, the viability change in assay [7] is -7.12%.

As for `CC[C@@H](C)[C@H]1O[C@]2(CC[C@H]1C)C[C@@H]1C[C@@H](CC=C(C)[C@@H](O[C@H]3C[C@H](OC)[C@@H](O[C@H]4C[C@H](OC)[C@@H](O)[C@H](C)O4)[C@H](C)O3)[C@@H](C)C=CC=C3CO[C@@H]4[C@H](O)C(C)=C[C@@H](C(=O)O1)[C@]34O)O2`, the Potency result in assay [5] and in assay [3] was “inactive” throughout. Further, the Potency in assay [2] is 2.06 µM (active).

Take `CN(C)c1nc2c(Br)c(Br)c(Br)c(Br)c2[nH]1`: the compound was called inactive in assay [1]. Also, in assay [2], the Potency result is “inactive”. The Potency result in assay [3] is “inactive”. Besides, in assay [4], the activation is 5.88% (inactive). Further, in assay [7], the Potency is 16.4 µM (active) and the viability change was -13.2%.

As for `NC(CCCP(=O)(O)O)C(=O)O` (configuration not stated), the compound was called inactive in assay [1]. Also, the Potency result in assay [3], in assay [6], in assay [8] and in assay [7] was “inactive” in each case. For the same compound, the activation in assay [4] was 0.562% (inactive). Moreover, the viability change in assay [7] was 3.42%.

In the case of `Oc1ccccc1O`, in assay [1], the outcome was inactive. The Potency result in assay [2], in assay [3] and in assay [6] was “inactive” throughout. The activation in assay [4] was 0.375% (inactive).

Regarding `COc1cc2c(CCNC(C)=O)c[nH]c2cc1Cl`, in assay [1], the compound was called inactive. For the same compound, the Potency entry in assay [2], in assay [3], in assay [6] and in assay [7] was “inactive” in each case. Moreover, in assay [4], the activation is 0.375% (inactive). In assay [7], the viability change is 2.33%.

As to `N.N.O=C(O)C1(C(=O)O)CCC1.[Pt]`, the compound was called inactive in assay [1]. Further, in assay [4], the activation was -0.5% (inactive).

On to `CN=c1nc(-c2ccccc2)n(-c2ccccc2)s1`, for which the compound was called inactive in assay [1]. In assay [2], the Potency result is “inactive”. Also, the Potency in assay [3] is 11.2 µM (active). In addition, in assay [4], the activation is 13% (inactive).

On to `C[N+]1(C)C2CC(OC(=O)[C@H](CO)c3ccccc3)CC1C1OC12` (some centres not stated), for which the Potency result in assay [5], in assay [2], in assay [3], in assay [6], in assay [8] and in assay [7] was “inactive” throughout. Besides, the viability change in assay [7] was 3.14% and -2.67%.

With `O=C(O)CC1CC(c2ccccc2)=NO1` (configuration not stated), the Potency entry in assay [5], in assay [2], in assay [3], in assay [6], in assay [8] and in assay [7] was “inactive” in each case. Moreover, the viability change in assay [7] is 12.6%.
